# Assay results: the supplement of paper PMC12067093, “Discovery and optimisation of a covalent ligand for TRIM25 and its application to targeted protein ubiquitination” (Chemical Science, 2025)
# Of roughly 21,000 targets only a part is listed; those with the largest changes were picked by preference.
# Molecular target: SLTM_Q9NWH9_107_KHEADELSGDASVEDDAFIKDCELENQEAHEQDGNDELK (UniProt Q9NWH9)
# Experiment: probe-labelled cysteine peptide fold change vs DMSO (competition) (log2 fold change); higher = less target engagement (more negative = stronger competition)
# Conditions: THP-1, incubation time: 4 h
# 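Further: competitive profiling in live THP-1 cells: cysteine peptides tagged with an iodoacetamide desthiobiotin (IA-DTB) probe, intensity after compound treatment relative to DMSO-treated cells.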
# UniProt Q9NWH9, sequence (Q9NWH9 whole entry, looked up): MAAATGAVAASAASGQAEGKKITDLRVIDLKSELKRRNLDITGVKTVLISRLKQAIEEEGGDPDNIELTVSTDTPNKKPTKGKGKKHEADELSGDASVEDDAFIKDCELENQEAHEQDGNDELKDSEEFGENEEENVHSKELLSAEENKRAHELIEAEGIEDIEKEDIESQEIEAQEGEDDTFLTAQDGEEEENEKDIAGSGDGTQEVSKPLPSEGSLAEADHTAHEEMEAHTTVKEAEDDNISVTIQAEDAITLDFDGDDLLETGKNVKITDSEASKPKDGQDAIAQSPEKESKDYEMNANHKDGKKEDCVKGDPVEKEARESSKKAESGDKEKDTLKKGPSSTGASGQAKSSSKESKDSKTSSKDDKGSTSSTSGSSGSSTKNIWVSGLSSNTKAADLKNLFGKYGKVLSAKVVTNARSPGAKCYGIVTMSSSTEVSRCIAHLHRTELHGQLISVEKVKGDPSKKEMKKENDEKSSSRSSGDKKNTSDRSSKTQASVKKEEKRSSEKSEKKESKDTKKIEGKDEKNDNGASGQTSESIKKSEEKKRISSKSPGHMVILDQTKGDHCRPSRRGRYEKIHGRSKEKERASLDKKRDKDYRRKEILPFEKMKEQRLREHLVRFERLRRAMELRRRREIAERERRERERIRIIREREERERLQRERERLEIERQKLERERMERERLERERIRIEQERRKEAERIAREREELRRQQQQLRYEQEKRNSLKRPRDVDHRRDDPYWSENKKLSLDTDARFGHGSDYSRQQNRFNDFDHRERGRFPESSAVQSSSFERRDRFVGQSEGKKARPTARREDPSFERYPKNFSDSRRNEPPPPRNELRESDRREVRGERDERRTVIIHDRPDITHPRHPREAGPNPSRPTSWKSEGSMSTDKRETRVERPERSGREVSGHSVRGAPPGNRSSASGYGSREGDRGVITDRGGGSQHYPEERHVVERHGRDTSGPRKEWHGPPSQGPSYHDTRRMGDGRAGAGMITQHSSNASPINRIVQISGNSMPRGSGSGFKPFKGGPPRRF
compound,measurement,setting,value
Cc1cc(C(=O)N2CCCN(C(=O)CCl)CC2)ccc1-c1ccccc1 [compound 10],probe-labelled cysteine peptide fold change,10 µM,0.0217
same,probe-labelled cysteine peptide fold change,50 µM,-1.37
